# Bioassay records (PubChem)
# Only some compounds are listed: those with a hit (about 19% of all), similar ones and a draw of the others.
# IL-1B inflam inh: inhibitors of inflammasome signaling (IL-1 beta secretion). THP-1 LPS/ATP IL-1B secretion, AlphaLISA, 16 h; hits give low values. activity change, % at 57.5 µM. hit rate 4.7% among 360,000; in the data active = activity change below about -50%; inconclusive = mostly about -30% to -49%; also: % is scaled to controls: 0 for no effect and ±100 for the full control effect
#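 Secreted IL-1B measured by AlphaLISA bead assay after 16 h compound exposure of THP-1 cells; compounds (final up to 57.5 uM) added 1 h before LPS (250 ng/mL) and ATP (1.25 mM) stimulation; lower signal means less secretion.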
# TGFb inhibitor: blocks TGF-b signaling; AID 588855; hit rate 1.2% among 410,000; HepG2 CAGA-GFP TGF-b/SMAD3 reporter, GFP fluorescence, 18 h; TGF-beta stimulated, 500 pg/mL final; Potency, µM (series often up to 46.1 µM), for the others: at the highest dose activity, negative = inhibition, hits mostly inhibitors; also: potency is read from the fitted curve at half-maximal effect; % is scaled to controls: 0 for no effect and ±100 for the full control effect; nearly all actives have a fitted effect of over 65% in size
#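 HEPG2 CAGA-GFP cells (1000/well, DMEM with 1% FBS) were pre-incubated 2 h at 37 degrees C, given compound by pin tool, then stimulated with TGF-beta at 500 pg/mL final for 18 h before per-cell GFP fluorescence imaging.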
# S-ASM inh: inhibitors of human secretory acid sphingomyelinase | Potency, µM (doses to about 57.5 µM), inactives show at the top dose activity change, negative = inhibition, most hits filed as inhibitors | hit rate 0.006% among 340,000 | placental ASM, HMU-PC fluorogenic substrate, 60 min | AID 504937 | P17405; also: potency is read from the fitted curve at half-maximal effect
# Target sequence (P17405 47-631 limits assumed): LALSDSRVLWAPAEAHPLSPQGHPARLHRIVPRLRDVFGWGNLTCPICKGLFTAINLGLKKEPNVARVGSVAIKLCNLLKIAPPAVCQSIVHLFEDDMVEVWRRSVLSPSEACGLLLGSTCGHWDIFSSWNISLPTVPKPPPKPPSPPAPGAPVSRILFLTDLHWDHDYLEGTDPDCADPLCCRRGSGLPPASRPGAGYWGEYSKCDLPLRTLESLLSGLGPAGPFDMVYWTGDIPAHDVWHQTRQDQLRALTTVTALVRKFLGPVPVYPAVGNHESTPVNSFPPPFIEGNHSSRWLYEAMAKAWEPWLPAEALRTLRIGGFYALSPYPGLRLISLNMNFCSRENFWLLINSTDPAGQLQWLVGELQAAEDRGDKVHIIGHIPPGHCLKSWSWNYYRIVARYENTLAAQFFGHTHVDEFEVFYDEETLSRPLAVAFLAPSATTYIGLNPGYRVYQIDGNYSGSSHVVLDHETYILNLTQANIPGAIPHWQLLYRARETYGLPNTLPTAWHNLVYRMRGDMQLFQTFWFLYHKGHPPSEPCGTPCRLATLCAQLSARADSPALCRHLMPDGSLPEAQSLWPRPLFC
#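 qHTS format. ASM enzyme prepared from human placenta hydrolyses the fluorogenic substrate HMU-PC0 (9 uM final) over 60 min at 37 °C after a 10 min compound preincubation.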
# HepG2 viability: kills HepG2 cells in TGF-b inhibitor counter-screen. HepG2 CAGA-GFP viability, ATP luminescence, 18 h. Potency, µM (top dose mostly 46.1 µM), without a hit: top-dose activity change, negative = cytotoxicity, actives largely listed as cytotoxic. hit rate 0.76% among 410,000. AID 588856; also: potency is read from the fitted curve at half-maximal effect
#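 HepG2 CAGA-GFP cells (1000/well, DMEM with 1% FBS) received compound, then TGF-beta at 500 pg/mL final, and were incubated 18 hours at 37 degrees C. Viability was read by CellTiter-Glo luminescence. Media-only wells were set as complete cell-killing and DMSO as no toxicity.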
# TDP1 cell CPT: growth inhibition of DT40 Tdp1-/-;hTDP1 cells with camptothecin (screen for TDP1 inhibitors) | Potency, µM (doses to about 46.2 µM), for the others: at the highest dose activity change, negative = growth inhibition, most hits filed as inhibitors | chicken DT40 Tdp1-/-;hTDP1 cells + 20 nM CPT, ATP luminescence, 48 h | hit rate 12% among 420,000; also: potency is read from the fitted curve at half-maximal effect; % is scaled to controls: 0 for no effect and ±100 for the full control effect; nearly all actives have a fitted effect of over 55% in size
#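 Chicken DT40 Tdp1-/- cells complemented with human TDP1, 400 cells/well, exposed to compounds plus 20 nM camptothecin for at least 48 h at 37 C; viability read as ATP content by CellTiter-Glo luminescence.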
# TDP1 cell noCPT: qHTS for Inhibitors of human tyrosyl-DNA phosphodiesterase 1 (TDP1): qHTS in cells in absence of CPT; DT40 Tdp1-/- hTDP1 cells, no CPT, ATP luminescence, 48 h; Potency, µM (series often up to 46.2 µM), inactives show top-dose activity change, negative = growth inhibition, most hits filed as inhibitors; hit rate 15% among 420,000; AID 686978, 2013; also: potency is read from the fitted curve at half-maximal effect; % is scaled to controls: 0 for no effect and ±100 for the full control effect; nearly all actives have a fitted effect of over 55% in size
#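 Chicken DT40 Tdp1-/- cells stably complemented with human TDP1 were seeded at 400 cells/well with DMSO in place of 20 nM camptothecin. After compound pinning, cells grew at least 48 hr at 37 °C; viability read by CellTiter-Glo luminescence.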
# Active calls of the source: *; i = inactive; ? = inconclusive; · = no result shown. Unless noted, calls follow the shape of the dose curve; as a rule, active = well fitted curve in the direction sought with a large enough effect; inconclusive = small, poorly fitted or top-dose-only effect, or another doubt; inactive = no such curve, though single readings can be large; an effect the other way counts as inactive or inconclusive.
SMILES,IL-1B inflam inh,TGFb inhibitor,S-ASM inh,HepG2 viability,TDP1 cell CPT,TDP1 cell noCPT
Cc1cc(=O)n2cccc(O)c2n1,-57.0*,13.9%,i,-15.6%,3.66µM*,4.61µM*
CC(=O)OCCCNc1cc(Sc2ccc(C)cc2)c2nonc2c1[N+](=O)[O-],-51.3*,-5.1%,-19.8%,-26.7%,2.91µM*,3.26µM*
S=C(c1ccc(-c2ccccc2Cl)o1)N1CCOCC1,-90.8*,-11.0%,-11.5%,-19.8%,?,?
CCCCOc1ccc(CNC(=O)CN2C(=O)CCn3nc(-c4cn(C)c5ccccc45)cc32)cc1,·,-0.7%,·,-28.5%,-12.7%,-22.2%
O=C(/C=C/c1ccc(OC(F)F)cc1)Nc1cccc(S(=O)(=O)NC2=NCCCCC2)c1,-80.9*,?,-18.0%,-14.2%,?,?
COc1ccc(Nc2cc(C)nc3ccccc23)cc1,?,-25.7%,-1.2%,-41.0%,?,18.4µM*
c1csc(-c2nc(NCCCN3CCOCC3)c3ccccc3n2)c1,-24.2,-8.3%,1.7%,-27.6%,?,?
Cc1cc2c(cc1S(=O)(=O)CCC(=O)N1CCCCC1C)OCC(=O)N2 (configuration not stated),·,7.2%,·,-9.6%,·,·
O=C(NC(=S)NC1CCCCC1)c1ccccc1,20.5,0.8%,-0.8%,-3.8%,-28.3%,?
CCCc1cc(NCc2ccccn2)n2c(nc3ccccc32)c1C#N,-9.7,14.4%,i,1.3%,?,18.4µM*
Cc1ccc(-c2nc(C)c(CCNC(=O)c3ccccc3Br)s2)cc1,·,-9.2%,·,-27.9%,·,·
COc1ccc2c(c1)cc(CNc1ccc(OC)c(OC)c1)c(=O)n2CC(=O)Nc1ccccc1C,·,0.5%,·,-15.1%,·,·
CCOc1ccc(N(C(C)C(=O)NCCSc2ccc(Cl)cc2)S(C)(=O)=O)cc1 (configuration not stated),·,?,·,-7.3%,16.4µM*,25.9µM*
O=C1c2ccccc2S(=O)(=O)c2cc(N3CCN(c4ccccc4)CC3)ccc21,8.6,5.3%,-8.0%,-2.5%,?,16.4µM*
COc1ccc(C2C(C#N)=C(N)Nc3onc(C(C)(C)C)c32)c(OC)c1 (configuration not stated),-29.7,-28.2%,8.6%,-2.4%,?,18.4µM*
Cc1noc(C)c1NC(=O)N(C)C[C@@H]1Oc2ncc(Br)cc2C(=O)N([C@@H](C)CO)C[C@@H]1C,24.9,13.7%,·,11.4%,-0.6%,39.2%
CC(C)(C)c1ccc(-c2nc3cc(NC(=O)c4cccc(Br)c4)ccc3o2)cc1,·,20.2%,·,19.1%,?,4.61µM*
CSC1=NNC(c2ccc(C(C)(C)C)cc2)=NN1,-7.4,-13.9%,4.3%,-5.0%,-14.3%,-23.2%
COc1ccc(C(=O)N/C(=C\c2cccc3ccccc23)C(=O)N2CCN(C)CC2)cc1,?,-17.4%,-3.3%,-33.4%,?,18.4µM*
CCN(CC)c1ccc(/C=N/NC(=O)c2ccc([N+](=O)[O-])cc2)cc1,1.4,3.8%,-0.6%,-7.3%,-12.4%,-8.2%
Nc1ccc(/C=C/c2ccnc3ccccc23)cc1[N+](=O)[O-],·,17.1%,·,-24.9%,10µM*,5.01µM*
N=c1c2c(n(Cc3cccc(Cl)c3)c3c1CCC3)CCCC2,-78.6*,?,-1.3%,-22.3%,2.59µM*,1.84µM*
Cc1cccc(/C(N)=N/OC(=O)c2ccoc2C)c1,-0.7,1.0%,-0.1%,5.6%,0.651µM*,?
Cc1noc(C)c1NC(=O)N(C)C[C@H]1Oc2ccc(NS(=O)(=O)c3c(C)noc3C)cc2C(=O)N([C@H](C)CO)C[C@@H]1C,-1.8,-1.7%,-3.0%,-2.2%,5.2%,-2.0%
Cc1cccc(NC(=O)C2=C(O)c3ccccc3N(C)S2(=O)=O)c1,34.0,-11.1%,11.1%,-16.5%,?,14.6µM*
SMILES,IL-1B inflam inh,TGFb inhibitor,S-ASM inh,HepG2 viability,TDP1 cell CPT,TDP1 cell noCPT
O=C(NCCN1CCOCC1)c1cc(-c2ccc(Br)cc2)on1,6.0,23.4%,0.2%,38.8%,-28.2%,-4.8%
Cc1nn2c(COc3ccc(NC(=O)C(C)C)cc3)nnc2c2ccccc12,-9.9,-6.3%,3.7%,9.8%,?,?
O=C(CSc1ccc(-c2ccc(-n3cccn3)cc2)nn1)Nc1ccccc1F,-3.9,-2.2%,-0.4%,1.7%,-19.9%,-15.3%
COc1ccccc1C(=O)NC(=O)COC(=O)c1ncc(Cl)c(Cl)c1Cl,10.5,-14.5%,·,2.7%,?,-5.0%
CSc1ccccc1NC(=O)Nc1ccc(Cl)cc1,?,?,-9.8%,-34.3%,20.6µM*,-29.9%
CCOc1cccc2cc(-c3csc(NC(=O)CCC(=O)NCCN4CCCCC4C)n3)c(=O)oc12 (configuration not stated),-16.7,-27.7%,70.0%,-31.6%,-3.7%,?
O=C(/C=C/c1ccc(F)cc1)c1ccc(N2CCOCC2)cc1,-58.6*,3.6%,-10.9%,-14.5%,20.6µM*,?
COc1cc(-c2noc(-c3nnn(-c4ccc(Cl)cc4)c3C)n2)cc(OC)c1OC,·,·,·,-1.2%,?,?
CS(=O)(=O)N1CCC[C@@]2(CCN(C(=O)Nc3cccc(F)c3)C2)C1,·,·,·,·,23.6%,-9.2%
COc1ccc(-c2coc3c(C(=O)NCCc4ccccc4)cccc23)c(C)c1,-28.2,?,·,-2.0%,16.4µM*,16.4µM*
Cc1ccc(NC(=O)c2cc(S(=O)(=O)N3CCC(C)CC3)cn2C)cc1Cl,·,-12.1%,·,2.2%,-13.9%,-12.5%
Cc1ccc(N2C(=O)C3C4C=CC(CNC(=S)Nc5ccc(F)cc5)(O4)C3C2=O)cc1 (configuration not stated),6.1,-10.2%,0.1%,-0.3%,?,18.4µM*
COc1ccc(-c2coc3c(C(=O)NCC4CCOCC4)cccc23)c(C)c1,-22.4,21.8%,·,-11.3%,10.3µM*,10.3µM*
O=c1[nH]c(=O)c2nc(-c3ccc(Cl)cc3)cnc2[nH]1,-5.0,29.1%,i,0.0%,-22.9%,?
